# A selection: hits, their analogues and other compounds. The true share with any hit is near 4.1%.
# FMDV inh = blocks foot and mouth disease virus; FMDV antiviral cell-based qHTS; actives 1.2% (n = 410,000); Potency, µM (highest dose often 57.9 µM), inactives show top-dose activity change, negative = inhibition, most hits filed as inhibitors; calls by dose curve; tested in HEK293T cells; also: read-out not given here; nearly all actives have a fitted effect of over 45% in size
# AmpC no deterg = blocks E. coli AmpC beta-lactamase in detergent-free assay. P00811. AmpC nitrocefin hydrolysis, absorbance 480 nm, 0.0001% Triton. Potency, µM (titrated, usually from 57.1 µM), for inactives: top-dose activity change, negative = inhibition, usual class: inhibitors. actives 0.52% (n = 330,000). AID 485341;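 also: plate controls were no compound for no effect and no enzyme for full effect; nearly all actives have a fitted effect of over 20% in size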
#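 AmpC (5.3 nM in the dispensed reagent) in 20 mM phosphate pH 7.0 with 0.01% (detergent screen) or 0.0001% Triton X-100 was preincubated with compounds for 15 min at room temperature. Nitrocefin was then added from an 800 uM solution, and hydrolysis was followed at 480 nm.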
# AmpC detergent = blocks E. coli AmpC beta-lactamase in detergent assay; P00811; AmpC hydrolysis of nitrocefin, absorbance 480 nm, 0.01% Triton; Potency, µM (top dose mostly 114 µM), without a hit: at the top dose activity change, negative = inhibition, hits mostly inhibitors; actives 0.041% (n = 370,000);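 also: 0% = no-compound wells and -100% = no-enzyme wells; nearly all actives have a fitted effect of over 25% in size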
#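 20 mM phosphate pH 7.0 + 0.01% (detergent screen) or 0.0001% Triton X-100; 5.3 nM AmpC reagent; cpd preinc 15 min RT; nitrocefin (800 uM stock) to start; A480 q20 s × 4 min; Activity was normalised to no-enzyme and no-compound control wells.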
# AMA1-RON2 inh = disrupts binding of P. falciparum AMA1 to RON2 | AlphaScreen AMA1-biotinylated RON2 peptide binding | Potency, µM (titrated, usually from 58.2 µM), for the others: at the highest dose activity change, negative = inhibition, most hits filed as inhibitors | actives 0.2% (n = 360,000) | AID 720542;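 also: 0% = vehicle wells and -100% = peptide control; nearly all actives have a fitted effect of over 45% in size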
#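 AMA1 (3D7) with his tag at 25 nM final met compounds first, then biotinylated RON2 peptide at 25 nM; detection used donor plus acceptor beads, 10 µg/mL apiece, read by AlphaScreen after 30 min at room temperature.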
# Sm TGR inh = blocks Schistosoma mansoni thioredoxin glutathione reductase; purified TGR, DTNB reduction, TNB absorbance 405 nm; actives 3% (n = 360,000); AID 485364; Potency, µM (titrated, usually from 114 µM), inactives show top-dose activity change, negative = inhibition, most hits filed as inhibitors; Q962Y6; also: nearly all actives have a fitted effect of over 60% in size
#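 First, TGR (20 nM dispensed) and NADPH were mixed with compound. Second, a 15 min room-temperature incubation followed. Third, further NADPH and then DTNB were added to start the reaction. Finally, TNB absorbance was monitored kinetically.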
# * hit, by the source's call; u = inconclusive; x = not tested or not shown. Unless noted, calls follow the shape of the dose curve; as a rule, active = well fitted curve in the direction sought with a large enough effect; inconclusive = small, poorly fitted or top-dose-only effect, or another doubt; inactive = no such curve, though single readings can be large; an effect the other way counts as inactive or inconclusive. Unless noted, % is scaled to controls: 0 for no effect and ±100 for the full control effect; potency is read from the fitted curve at half-maximal effect.
SMILES,FMDV inh,AmpC no deterg,AmpC detergent,AMA1-RON2 inh,Sm TGR inh
O=C(CCc1ccccc1)NNC(=S)NC(=O)c1ccccc1,x,-27%,-14%,99%,8%
CC1Cc2cc(-c3csc(NC(=O)Cc4cccs4)n3)ccc2N1S(C)(=O)=O (centres undefined),5.6µM*,-20%,1%,-12%,5%
COCCNC(=O)CCC1CCN(C/C=C/c2ccccc2OC)CC1,-12%,35%,-4%,-6%,5%
COc1ccc(OC)c(Nc2c3ccccc3nc3ccccc23)c1,u,1%,1%,20µM*,-15%
COc1ccccc1-c1cc(C(F)(F)F)nc(S(=O)(=O)CCCC(=O)Nc2cc(OC)c(OC)c(OC)c2)n1,19%,x,5%,x,u
